Assay outcomes deposited in PubChem by Columbia University Molecular Screening Center.
HUVEC tox TNFa = HUVEC cytotoxicity counter-screen, TNF alpha stimulated. cell count reduction, % at 2 µM. HUVEC TNFalpha-stimulated, Hoechst cell count, imaging. actives 0.17% (n = 93,000);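 active means cell count reduction exceeding the screen mean by over 5 SD, scaled to untreated wells per plate, cut at about 78% in these data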;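 further: cells counted after 24 h of TNF alpha exposure following the 1 h pretreatment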
E-sel TNF inh = blocks E-selectin expression induced by TNF alpha; HUVEC TNFa-induced E-selectin immunofluorescence, high content; inhibition, % at 2 µM; actives 0.71% (n = 120,000);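 active means inhibition above the batch mean plus 3 SD, and confirmed as a hit on visual image review, cut at about 43% in these data; inconclusive means passes the inhibition cutoff but fails visual image review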;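 further: 0% = TNF-stimulated DMSO wells and 100% = unstimulated control wells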
cytoskel mod = modifiers of cytoskeleton assembly; actives 0.18% (n = 91,000); inhibition, % at 2 µM; HUVEC TNFa F-actin phalloidin imaging, high content; AID 836;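 active means inhibition above the batch mean plus 3 SD and confirmed as a hit by visual image inspection, cut at about 30% in these data, passing the limit was not always enough; inconclusive means above the inhibition threshold but rejected on visual inspection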
VCAM1 TNFa inh = reduces TNF alpha induced VCAM1 expression in HUVEC; HUVEC TNFa-induced VCAM-1 immunofluorescence, high-content imaging; inhibition, % at 2 µM; actives 0.48% (n = 95,000); AID 802;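 active means inhibition above the batch mean plus 3 SD, with images confirmed as a hit by eye, cut at about 37% in these data; inconclusive means inhibition above that limit but hit not confirmed in images; inactive means inhibition not above that limit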;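 further: 0% = TNF-stimulated DMSO wells and 100% = unstimulated control wells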
Starred values were filed as active, the others as inactive. Shown are actives, neighbours in structure and some others; about 1.1% of the full set was active somewhere.

How did O=C(N/N=C/C(Br)=C\c1ccccc1)c1n[nH]c2c1CCC2 do in these assays?
HUVEC tox TNFa: 69; E-sel TNF inh: 57; cytoskel mod: -10; VCAM1 TNFa inh: 91*

How did COc1ccc(CCNc2oc(COc3ccccc3F)nc2C#N)cc1 do in these assays?
HUVEC tox TNFa: -42; cytoskel mod: 62*; VCAM1 TNFa inh: 6

What do the screens show for `O=C1CC(N2CCN(Cc3ccc4c(c3)OCO4)CC2)C(=O)N1c1ccccc1` (stereo not given)?
HUVEC tox TNFa: 26; E-sel TNF inh: 13; cytoskel mod: -3; VCAM1 TNFa inh: 61*

Results for COc1ccc2[nH]c(C)c(CCN3C(=O)C4C5C=CC(C5)C4C3=O)c2c1 (stereo not given) ?
HUVEC tox TNFa: -30; E-sel TNF inh: 70*; cytoskel mod: -3; VCAM1 TNFa inh: 16

Results for CCC(CC)NC(=O)COC(=O)CCC(=O)c1ccc(Cl)cc1 ?
E-sel TNF inh: -35

What do the screens show for `CCOC(=O)C1=C(CC)OC(N)=C(C#N)C1c1cc(OC)ccc1OC` (stereo not given)?
E-sel TNF inh: 94*

What do the screens show for `O=C(Cn1ncc(Cl)c(Cl)c1=O)N1CCc2ccccc21`?
E-sel TNF inh: 100*

How did O=C(CSc1ncnc2nc[nH]c12)Nc1ccccc1C(F)(F)F do in these assays?
HUVEC tox TNFa: -1; E-sel TNF inh: 76*; cytoskel mod: 14; VCAM1 TNFa inh: -5

Results for C#CCSc1nnc(-c2ccc([N+](=O)[O-])cc2)o1 ?
E-sel TNF inh: 16

How did CCc1ccc(C(=O)Cn2ncc(Cl)c(Cl)c2=O)cc1 do in these assays?
HUVEC tox TNFa: -13; E-sel TNF inh: 0; cytoskel mod: -8; VCAM1 TNFa inh: 16

How did CCN(CC)P(=O)(Nc1ccc(C)cc1Br)c1ccc(N(C)C)cc1NC(=O)c1ccco1 (stereo not given) do in these assays?
E-sel TNF inh: 17

Results for CN1CCN(C(c2ccc(F)cc2)c2nnnn2Cc2cccs2)CC1 (stereo not given) ?
E-sel TNF inh: 57*

How did S=C(Nc1cccc2ccccc12)N1CCN(c2ncccn2)CC1 do in these assays?
HUVEC tox TNFa: -2; E-sel TNF inh: -34; cytoskel mod: -14; VCAM1 TNFa inh: -20

What do the screens show for `Cc1cccc2cc(CN(Cc3ccccc3)C(=O)c3cccc(F)c3)c(Cl)nc12`?
HUVEC tox TNFa: -14; E-sel TNF inh: -16; cytoskel mod: -20; VCAM1 TNFa inh: 9

How did CCOc1cccc(C(=O)NC(=S)Nc2ccc(N3CCCC3)cc2)c1 do in these assays?
HUVEC tox TNFa: -16; E-sel TNF inh: 53*; cytoskel mod: 10; VCAM1 TNFa inh: -2

What do the screens show for `COc1cc2c(cc1NC(=O)Nc1ccccc1)oc1ccccc12`?
HUVEC tox TNFa: -9; E-sel TNF inh: 100*; cytoskel mod: 1; VCAM1 TNFa inh: -8

What do the screens show for `C/C(=N\Nc1cc(-c2ccccc2)nc(-c2ccccc2)n1)c1ccc(O)c(C)c1`?
E-sel TNF inh: 80*

How did CCOC(=O)c1ccc(CC2S/C(=C(\C#N)C(C)=O)NC2=O)cc1 (stereo not given) do in these assays?
HUVEC tox TNFa: -16; E-sel TNF inh: 4; cytoskel mod: -6; VCAM1 TNFa inh: 11

Results for CN1CCCCc2c1[nH]c1ccccc1c2=O ?
HUVEC tox TNFa: -47; E-sel TNF inh: 14; cytoskel mod: 19; VCAM1 TNFa inh: 86*

What do the screens show for `O=C(N/N=C\c1ccc(CNS(=O)(=O)c2ccc(Cl)cc2)o1)C(=O)Nc1ccc(Oc2ccccc2)cc1`?
E-sel TNF inh: 92*

Results for COc1ccc(-c2cc(C(=O)Nc3cc(C)n(Cc4ccc(Cl)cc4)n3)no2)cc1OC ?
HUVEC tox TNFa: 59; cytoskel mod: 24; VCAM1 TNFa inh: 52*

How did CSc1nc2nccc(-c3ccc(Oc4ccccc4)cc3)n2n1 do in these assays?
HUVEC tox TNFa: -42; E-sel TNF inh: 1; cytoskel mod: 27; VCAM1 TNFa inh: 86*

Results for CCCSc1nc(C)c(-c2csc(C(C#N)=C3CCCC3)n2)cc1C#N ?
HUVEC tox TNFa: 0; E-sel TNF inh: 62*; cytoskel mod: -4; VCAM1 TNFa inh: -15

Results for Cc1c(C(=O)OCC(=O)Nc2ccc3c(c2)OCO3)cccc1[N+](=O)[O-] ?
E-sel TNF inh: 4

Results for CSC(=NC#N)N1CCN(c2ccc(Cl)cc2)CC1 ?
HUVEC tox TNFa: -12; E-sel TNF inh: -5; cytoskel mod: 17; VCAM1 TNFa inh: 14

Results for CCCOc1ccc2ccccc2c1/C=N/n1cnnc1 ?
HUVEC tox TNFa: -16; E-sel TNF inh: -10; cytoskel mod: -4; VCAM1 TNFa inh: 8
